Test results as given in PubChem BioAssay AID624049 (National Center for Advancing Translational Sciences (NCATS), 2012).
Activity calls are given as the source filed them. The call rests on the fitted dose curve; in most records, active means well fitted inhibition curve with a large enough effect; inactive means no such curve, though single readings can be large or run the other way.

target: Dual specificity protein kinase CLK3 (Homo sapiens) (UniProt P49761); experiment: Reaction Biology data for inhibitors of CLK3: Probe SAR; settings: Reaction Biology CLK3 kinase assay, 10 uM ATP; series mostly up to 10 µM; activity change, negative = inhibition: at the top concentration
Sequence (P49761 whole entry, looked up, canonical isoform): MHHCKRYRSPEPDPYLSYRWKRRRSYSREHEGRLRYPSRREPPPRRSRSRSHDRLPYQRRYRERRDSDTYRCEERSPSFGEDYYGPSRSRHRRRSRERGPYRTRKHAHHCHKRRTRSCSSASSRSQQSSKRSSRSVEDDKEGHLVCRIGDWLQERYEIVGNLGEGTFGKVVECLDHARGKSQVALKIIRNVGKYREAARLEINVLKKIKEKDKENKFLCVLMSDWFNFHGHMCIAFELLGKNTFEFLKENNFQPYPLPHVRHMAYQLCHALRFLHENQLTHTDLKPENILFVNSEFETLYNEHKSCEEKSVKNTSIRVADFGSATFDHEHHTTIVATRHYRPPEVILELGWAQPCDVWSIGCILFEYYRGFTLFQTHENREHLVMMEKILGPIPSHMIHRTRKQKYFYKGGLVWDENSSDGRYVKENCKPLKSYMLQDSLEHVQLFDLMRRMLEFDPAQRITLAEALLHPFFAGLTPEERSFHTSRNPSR
From the text: Alternative splicing of pre-mRNAs plays a major role in the regulation of eukaryotic gene expression. Alternative splicing is now thought to be one of the primary reasons for the complexity of higher organisms leading to an average of three protein isoforms per gene. Aberrant splicing can lead to a number of diseases and is known to play a role in rare genetic diseases such as progeria syndrome. Hutchinson-Gilford Progeria Syndrome (HGPS) is a pediatric premature aging disease caused by a spontaneous mutation in the lamin A/C (LMNA) gene due to a single point mutation in the lamin A gene effecting 1 in 4 million people. To identify both specific splicing modulators of the lamin A gene as well as general splicing modulators, a cell-based HTS assay was developed using a minigene reporter system (AIDs, 1459 & 1487). […] This AID summarizes the characterization of lead compounds in Clk3. NIH Molecular Libraries Probe Production Centers Network [MLPCN] NIH Chemical Genomics Center [NCGC] MLPCN Grant: MH084827 Assay Submitter (PI): Tom Misteli
Compound IC50s were determined at Reaction Biology (http://www.reactionbiology.com) with ten concentration points starting at 10 uM in the assay using a 3-fold dilution series. The control compound staurosporine was also tested in the 10-dose IC50 mode with the same 3-fold serial dilution, again starting at 10 uM. All kinase reactions were performed using 10 uM ATP in the assay. 100% activity was taken from kinase reactions with DMSO alone (the vehicle used for compound stock solutions).

Activity change, negative = inhibition, inactive:
c1cncc(CNc2ccnc(-c3ccc4cn[nH]c4c3)n2)c1 -29.7%
COc1ccc(-c2ccnc(NCc3ccc(Cl)c(Cl)c3)n2)cc1OC -14.5%
Clc1ccc(CNc2nccc(-c3ccc4c(c3)OCCO4)n2)cc1Cl -48.6%
COc1cccc(-c2ccnc(NCc3ccc(Cl)cc3)n2)c1 -23.4%
Clc1ccc(CNc2nccc(-c3ccc4cn[nH]c4c3)n2)cc1Cl -28.4%
Clc1ccc(Nc2nccc(-c3ccc4c(c3)OCO4)n2)cc1 -26.4%
COc1ccc(-c2ccnc(NCc3ccc(Cl)cc3)n2)cc1 -32.5%
Cc1c(-c2ccnc(NCc3ccc(Cl)cc3)n2)sc(=O)n1C -20.7%
Brc1cc(Br)cc(CNc2nccc(-c3ccc4c(c3)OCO4)n2)c1 -27.2%
c1cncc(CNc2ncncc2-c2ccc3c(c2)OCO3)c1 -14.6%
FC(F)(F)c1cc(Br)cc(Nc2nccc(-c3ccc4c(c3)OCO4)n2)c1 -14.1%
Cc1c(-c2ccnc(NCc3cccnc3)n2)sc(=O)n1C -21.9%
COc1ccc(-c2ccnc(NCc3ccc(Cl)c(Cl)c3)n2)cc1 -27.3%
c1cc(-c2ccc3c(c2)OCO3)nc(Nc2ccc3c(c2)OCO3)n1 -30.6%
O=[N+]([O-])c1cc(Nc2nccc(-c3ccc4c(c3)OCO4)n2)cc(C(F)(F)F)c1 -34.3%
FC(F)(F)c1cccc(Nc2nccc(-c3ccc4c(c3)OCO4)n2)c1 -41.4%
Clc1ccc(CNc2ccnc(-c3ccc4[nH]ncc4c3)n2)cc1Cl -29.6%
Clc1cc(Cl)cc(CNc2ncncc2-c2ccc3c(c2)OCO3)c1 -53.4%
Clc1cc(Cl)cc(CNc2nccc(-c3ccc4c(c3)OCO4)n2)c1 -36.1%
c1cncc(CNc2ccnc(-c3ccc4[nH]ncc4c3)n2)c1 -30.7%
COc1cccc(-c2ccnc(NCc3ccc(Cl)c(Cl)c3)n2)c1 -17.7%
Clc1ccc(CNc2ncncc2-c2ccc3c(c2)OCO3)cc1Cl -34.5%
Clc1ccc(CNc2ncncc2-c2ccc3c(c2)OCO3)cc1 -23.4%
Clc1ccc(CNc2ccnc(-c3ccc4c(c3)OCO4)n2)cc1Cl -15.8%

Potency, active:
Cc1nc(CN(C)c2ncnc3ccc(-c4ccc5[nH]ncc5c4)cc23)cs1 792 nM
c1cncc(CNc2nccc(-c3ccc4[nH]ncc4c3)n2)c1 2660 nM
Brc1ccc(CNc2nccc(-c3ccc4c(c3)OCO4)n2)cc1Br 3230 nM
Clc1ccc(CNc2nccc(-c3ccc4c(c3)OCO4)n2)cc1Cl 3630 nM
c1nc(NCC2CCCO2)c2cc(-c3ccc4c(c3)OCO4)ccc2n1 (stereo not drawn) 836 nM
Cc1nc(CN(C)c2ncnc3ccc(-c4ccc5c(c4)OCO5)cc23)cs1 403 nM
Clc1ccc(CNc2nccc(-c3ccc4[nH]ncc4c3)n2)cc1Cl 2930 nM
Cc1nc(CNc2ncnc3ccc(-c4ccc5c(c4)OCO5)cc23)cs1 1260 nM
c1cncc(CNc2nccc(-c3ccc4c(c3)OCO4)n2)c1 1470 nM
